Experimental data from PubChem BioAssay AID1026 (Columbia University Molecular Screening Center, 2008).
Calls of active or inactive are those of the source. How the calls were made is not given here.

molecular target: Bifunctional epoxide hydrolase 2 (Homo sapiens) (UniProt P34913); assay: sEH inhibitor concentration-response potency, dose response, biochemical, human sEH, fluorescence, Infinite200 (AID 1026); settings: recombinant human sEH, fluorogenic substrate, at 0.2 µM, stronger effect = higher value
Sequence (P34913 whole entry, looked up): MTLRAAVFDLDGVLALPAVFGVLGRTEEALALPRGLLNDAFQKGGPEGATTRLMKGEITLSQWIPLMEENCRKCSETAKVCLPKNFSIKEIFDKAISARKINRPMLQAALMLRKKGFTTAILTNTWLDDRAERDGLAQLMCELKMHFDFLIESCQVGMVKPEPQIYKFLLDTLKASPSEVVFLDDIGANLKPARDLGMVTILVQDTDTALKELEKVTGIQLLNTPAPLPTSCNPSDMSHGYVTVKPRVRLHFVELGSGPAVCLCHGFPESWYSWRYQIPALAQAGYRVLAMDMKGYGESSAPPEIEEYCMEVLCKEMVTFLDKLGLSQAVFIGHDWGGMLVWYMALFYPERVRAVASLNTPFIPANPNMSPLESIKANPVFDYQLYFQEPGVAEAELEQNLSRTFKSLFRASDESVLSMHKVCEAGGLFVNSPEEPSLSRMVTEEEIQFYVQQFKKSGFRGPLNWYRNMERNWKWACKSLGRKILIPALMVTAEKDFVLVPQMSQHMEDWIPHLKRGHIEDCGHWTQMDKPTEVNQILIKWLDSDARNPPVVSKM

inhibition, inactive:
CCn1nc(CC(=O)Nc2ccc(-n3cnnn3)c(C)c2)c2ccccc2c1=O 48.9%
CC(NC(=O)NC12CC3CC(CC(C3)C1)C2)C1CCCO1 (centres undefined) 71.5%
CCN(CCCNC(=O)C1CCN(S(=O)(=O)N2CCC3(CC2)OCCO3)CC1)c1ccccc1 53.8%
O=C(Nc1cccc(F)c1)NC1CCCCC1 51.9%
O=C(Nc1cccc(C(F)(F)F)c1)N1CCC(c2nc(-c3ccc(F)cc3)no2)CC1 68.4%
Cc1oc(-c2ccccc2F)nc1CN1CCC(C(=O)NC2CCCCCCC2)CC1 63.1%
Cn1c(C(=O)N2CCCC(C(=O)NCCCSC3CCCCC3)C2)cc2sccc21 (centres undefined) 49.4%
O=C(Nc1cnn(Cc2ccccc2)c1)NC12CC3CC(CC(C3)C1)C2 59.3%
O=C(NC1CCCCCCC1)C1CCN(S(=O)(=O)N2CCC3(CC2)OCCO3)CC1 49.5%
O=C(Nc1ccc(Cl)cc1)N1CCC(c2nc(-c3ccccc3Cl)no2)CC1 62.8%
CCOc1ccc(NC(=O)c2ccc(F)c(S(=O)(=O)N3CCN(c4ccccn4)CC3)c2)cc1 64.3%
Cc1ccc(S(=O)(=O)N2CCCC(C(=O)NCCC3=CCCCC3)C2)cc1 (centres undefined) 35.1%
CCC(C)c1ccc(NC(=O)c2cccs2)cc1 (centres undefined) 68%
O=C(NCc1ccc2c(c1)OCO2)C1CCC(CNS(=O)(=O)c2cccc3nsnc23)CC1 (centres undefined) 59.7%
C=CCN1C(=O)CSc2ccc(C(=O)NCCC3=CCCCC3)cc21 55.8%
CC1CCCCN1C(=O)NC12CC3CC(CC(C3)C1)C2 (centres undefined) 16.8%
O=C(COC(=O)c1ccc(S(=O)(=O)NCc2ccco2)cc1)NC1CCCCCC1 62.6%
O=C(NCc1ccc(N2CCCC2=O)cc1)NC1CCCCC1 47.5%
O=C(CCSc1ccc(Cl)cc1)NC12CC3CC(CC(C3)C1)C2 46.4%
CCOc1ccc(NC(=O)Nc2ccc(N(C)C(C)=O)cc2)cc1 54.1%
O=C(Nc1ccccc1)Nc1ccc(S(=O)(=O)N2CCCCC2)cc1 72.3%
Cc1ccccc1-c1nc(CN2CCC(C(=O)NCCC3=CCCCC3)CC2)c(C)o1 55.6%
O=C(/C=C/c1cc2c(cc1Br)OCO2)NCc1ccc(Cl)cc1 60.5%
CCCOc1cccc(/C=N/NC(=O)c2csc(C)c2C)c1 49.7%
CCc1cccc(NC(=O)NC2CCCCC2)c1 70.5%
CCC(C)NC(=O)Nc1ccc2c(c1)N(C)C(=O)c1ccccc1S2 (centres undefined) 59.7%
O=C(NCc1ccccc1Cl)c1ccc(Cn2cc(C(F)(F)F)ccc2=O)cc1 52.6%
COc1ccc(OC)c(/C=N/NC(=O)c2csc3ccccc23)c1 51.1%
Cc1ccc(NC(=O)NCCCc2ccccc2)cc1 48.7%
COc1ccc(N2CCC(CNC(=O)Nc3cccc(OC)c3)C2)cc1 (centres undefined) 44.5%
Cc1ccc(-n2nnnc2SCC(=O)NCCC2=CCCCC2)c(C)c1 41.9%
CC(Cc1cccs1)NC(=O)NC1CCCCC1 (centres undefined) 57.2%
CCOC(=O)CSc1nc2ccccc2c(=O)n1CC1CCC(C(=O)NCc2ccco2)CC1 (centres undefined) 45.6%
O=C(NCc1ccc2c(c1)OCO2)C1CCN(c2ccc(S(=O)(=O)N3CCCC3)cc2)CC1 52.2%
O=C(Nc1cccc(C(F)(F)F)c1)NC1CCCCC1 66.5%
CC(C)(C)c1ccc(C(=O)N2CCC(C(=O)NCCC3=CCCCC3)CC2)cc1 38%
CC(Cc1cccs1)NC(=O)Nc1ccc(Cl)c(Cl)c1 (centres undefined) 65.5%
CCc1ccc(/C=N/NC(=O)c2ccc(OC3CCCC3)cc2)s1 65.8%
CC1CC(C)CN(C(=O)c2ccc3c(=O)n(Cc4ccc5c(c4)OCO5)c(=S)[nH]c3c2)C1 (centres undefined) 54.3%
